Source: PubChem BioAssay (several laboratories)
Only some compounds are listed: those with a hit (about 0.74% of all), similar ones and a draw of the others.
Cardiac RTF inh: cardiac RTF calcium sensitivity inhibitors, primary screen, biochemical, IANBD-TnC fluorescence, EC70 calcium. Troponin I, cardiac muscle (Homo sapiens) + Troponin T, cardiac muscle (Homo sapiens) + …. IANBD-labeled cardiac RTF, Ca2+ fluorescence. inhibition, % at 7.15 µM. 340,000 compounds, 0.12% hits;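 active = inhibition above the mean inhibition of all tested compounds plus 3 SD, cut at about 17% in these data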;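 also: assay run at fixed EC70 calcium of 1.6 mM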
C-LANA FP: inhibitors of KSHV C-LANA binding to DNA, primary screen, biochemical, fluorescence polarization, FAM-LBS DNA, MBP-C-LANA, single point; 340,000 compounds, 0.078% hits; inhibition, % at 9 µM; AID 504423, 2011; Kaposi's sarcoma herpesvirus LANA C-terminal domain (residues 932-1162) DNA binding;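 active = highest replicate inhibition at or above 60% at 9 µM, even if other replicates fall short; inactive = all replicates below 60% inhibition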;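 also: 0% = neutral control wells and 100% = 4 µM acridine orange control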
cardiac RTF act: cardiac RTF calcium sensitivity activators, primary screen, biochemical, IANBD-TnC fluorescence, EC20 calcium. Troponin I, cardiac muscle (Homo sapiens) + Troponin T, cardiac muscle (Homo sapiens) + …. IANBD-labeled TnC RTF fluorescence at EC20 calcium; 0% EC20 calcium, 100% full calcium. activation, % at 7.2 µM. 340,000 compounds, 0.24% hits;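 active = activation above the mean over all tested compounds plus 3 SD, cut at about 30% in these data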;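 also: rise in fluorescence read as greater calcium sensitivity of cardiac thin filaments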
E coli Lon inh: inhibitors of E. coli Lon protease, primary screen, biochemical, fluorescence polarization; purified E. coli Lon protease; 360,000 compounds, 0.42% hits; inhibition, % at 7.94 µM; in the data active = inhibition above about 13%, passing the limit was not always enough;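 also: 0% = enzyme with probe and DMSO and 100% = no enzyme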
Keap1-Nrf2 PPI: Keap1-Nrf2 protein-protein interaction inhibitors, primary screen, biochemical, fluorescence polarization, single point; Keap1 Kelch-Nrf2 peptide fluorescence polarization, 1536-well; 340,000 compounds, 0.15% hits; inhibition, % at 9.4 µM; AID 504523, 2011; in the data active = inhibition above about 12%; inconclusive = no clear call, values can overlap the other calls; inactive = below about 7.3%;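 also: human Keap1 Kelch domain with fluorescein labeled Nrf2 9mer peptide probe; 0% = neutral control wells and 100% = peptide positive control; higher means more block of Keap1 binding to Nrf2 peptide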
Target sequence (Q14145 whole entry, looked up, the tested form may be a part): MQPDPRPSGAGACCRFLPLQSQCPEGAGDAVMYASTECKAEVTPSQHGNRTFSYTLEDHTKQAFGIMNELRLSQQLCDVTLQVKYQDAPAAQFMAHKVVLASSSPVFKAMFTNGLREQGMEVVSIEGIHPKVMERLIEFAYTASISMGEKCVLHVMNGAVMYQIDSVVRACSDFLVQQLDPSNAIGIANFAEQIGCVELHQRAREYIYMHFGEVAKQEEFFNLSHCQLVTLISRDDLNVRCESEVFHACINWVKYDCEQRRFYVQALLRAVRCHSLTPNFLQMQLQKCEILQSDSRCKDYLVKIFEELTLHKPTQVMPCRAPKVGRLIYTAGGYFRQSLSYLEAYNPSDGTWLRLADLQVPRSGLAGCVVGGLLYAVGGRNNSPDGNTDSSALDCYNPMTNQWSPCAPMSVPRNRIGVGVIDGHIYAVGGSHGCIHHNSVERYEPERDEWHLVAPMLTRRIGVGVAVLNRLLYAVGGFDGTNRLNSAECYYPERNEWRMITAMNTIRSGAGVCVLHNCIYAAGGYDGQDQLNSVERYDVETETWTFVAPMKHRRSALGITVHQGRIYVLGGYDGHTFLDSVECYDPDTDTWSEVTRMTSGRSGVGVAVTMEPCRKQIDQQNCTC
eLon confirm: E. coli Lon protease inhibitor retest, confirmation, biochemical, fluorescence polarization; AID 602230, 2012; shares compounds with E coli Lon inh; purified E. coli Lon; 1,400 compounds, 31% hits; inhibition, % at 7.94 µM; in the data active = inhibition above about 16%;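 also: 0% = enzyme with probe and DMSO and 100% = no enzyme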
Active calls of the source: *; ? = inconclusive; · = not tested or not shown; + = active, no number.

SMILES	Cardiac RTF inh	C-LANA FP	cardiac RTF act	E coli Lon inh	Keap1-Nrf2 PPI	eLon confirm
O=C(CCn1c(=O)c2sccc2n(Cc2cc(=O)n3ccccc3n2)c1=O)NCc1ccco1	0	0	2	1	4	·
O=[N+]([O-])c1ccc(N2CCN(Cc3ccccc3)CC2)c2c1no[n+]2[O-]	·	·	·	32*	·	5
O=C(Cn1sc2ccccc2c1=O)NC12CC3CC(CC(C3)C1)C2	-2	1	-1	16*	-1	5
Cc1c(C)n(C)c2ccc(C(=O)NCCCN3CCCC3)cc12	-3	0	4	-4	-6	·
Cc1cc2cc(CNC(=O)c3ccco3)ccc2n1C	-5	3	8	14*	-6	14
OC[C@H]1O[C@@H](c2nc3ccc(-c4nc(-c5ccc(Br)cc5)no4)cc3[nH]2)C[C@@H]1O	·	·	·	-5	·	·
CSCCC(NC(=O)c1ccco1)C(=O)N1CCCCCCC1 (configuration not stated)	0	-1	0	21*	0	15
COc1cc(COCC(O)CN2CCN(CCN3C(=O)c4cccc5cccc(c45)C3=O)CC2)cc(OC)c1OC (configuration not stated)	1	0	13	18*	-5	17*
CN(C)C1CCCCC=CC(=O)NC1 (configuration not stated)	·	·	·	-13	·	·
N#CC1=C2N=C(N)c3ccccc3N2C2=C(C(=O)CCC2)C1c1ccccc1F (configuration not stated)	-17	3	3	71*	3	4
COc1ccc(C2Nc3ccccc3NC3=C2C(=O)CC(C)(C)C3)cc1 (configuration not stated)	-61	18	4	64*	4	10
COC(=O)[C@H]1C[C@H](OC(=O)Nc2cccs2)[C@@]2(O)CN(S(=O)(=O)c3ccc(C)cc3)CC2[C@H]1C(=O)OC (some centres not stated)	·	·	·	-12	·	·
C[C@@H]1CN([C@H](C)CO)C(=O)c2cc(Br)cnc2O[C@@H]1CN(C)C(=O)c1ccccc1	·	·	·	-1	·	·
O=C(c1ccc(N2CCCC2)c([N+](=O)[O-])c1)N1CCc2ccccc2C1	-12	1	-17	-12	-1	·
Cc1ccccc1S(=O)(=O)NC(=O)C1(C)CCN1C(=O)c1ccccc1CCc1ccccc1 (configuration not stated)	·	·	·	4	·	·
CCOC(=O)/C(C#N)=C\c1ccc(O)c(OC)c1	-2	-1	-5	-5	0	·
CC1=C(C(=O)N2CCCCCC2)CC(CC(=O)NCCCCc2ccccc2)C(=O)N1CCC1=CCCCC1 (configuration not stated)	·	·	·	0	·	·
O=C(Cc1cccs1)NCCn1ccc2ccccc21	-6	3	2	19*	1	-5
COc1ccc(N)cc1-n1c(C)ccc1C	-12	2	6	52*	-1	18*
Cc1nc(NC(=O)C(C)(C)C)sc1C(=O)Cn1cc(CCCC#N)nn1	·	·	·	-2	·	·
COc1cccc2c1C(=O)c1c(O)c3c(c(O)c1C2=O)CC(O)(C(=O)CO)CC3OC1CC(N(C)C)C(O)C(C)O1 (configuration not stated)	-269	114*	201*	+	?	+
Cc1cccc(C)c1NC(=O)COC(=O)c1c2c(nc3ccccc13)/C(=C\c1ccc3c(c1)OCO3)CCC2	-2	2	6	+	?	74*
COC(=O)[C@H]1[C@H]2C[C@@H]3c4[nH]c5cc(OC)ccc5c4CCN3C[C@H]2C[C@@H](OC(=O)c2cc(OC)c(OC)c(OC)c2)[C@@H]1OC	-2	1	14	-3	-11	·
O=C(NCC1CCCN1S(=O)(=O)c1cccs1)C(=O)Nc1ccccc1Cl (configuration not stated)	-1	0	1	22*	-8	-15
CCCCCCCCN1C(=O)[C@H](CC(=O)NCCC(C)C)C[C@@]2(C(=O)OC)CCCCC=C12	·	·	·	6	·	·
SMILES	Cardiac RTF inh	C-LANA FP	cardiac RTF act	E coli Lon inh	Keap1-Nrf2 PPI	eLon confirm
COCCNc1nc(C)cc(-c2cc(C(=O)Nc3ccccc3)on2)n1	-25	1	0	29*	2	3
CCN(C(=O)c1ccc2c(=O)n3c(nc2c1)CCCCC3)c1ccc(F)cc1	-3	-2	6	-2	1	·
COc1ccc(C(=O)c2ccc(CC#N)s2)cc1	-8	1	5	-12	-5	·
O=C(Nc1ccc(N2CCCCCC2)cc1)c1ccccc1Cl	-8	1	13	19*	-6	0
O=C(Nc1cc(C(F)(F)F)ccc1N1CCCCC1)C1=COCCO1	·	·	·	-1	·	·
CC12CCC(/C(=C/NNc3ccc([N+](=O)[O-])cc3[N+](=O)[O-])C1=O)C2(C)C (configuration not stated)	·	·	·	2	·	·
CC(C)CC1C(=O)N(Cc2cn(Cc3ccco3)nn2)CCS(=O)(=O)N1Cc1ccc(-c2ccccc2)cc1 (configuration not stated)	·	·	·	-4	·	·
C[C@H](NC(=O)C1CC(=O)N(c2ccc(F)cc2)C1)C(=O)N1CCCCC1 (some centres not stated)	-2	0	-7	20*	-1	5
O=C(Nc1ccccc1)c1ccc(-c2ccc([N+](=O)[O-])cc2)o1	8	0	-8	30*	2	-5
Cc1ccc(S(=O)(=O)n2cc(-c3ccccc3)c(N)n2)cc1	0	-1	5	15*	-4	-2
CC1(CCC(=O)N2CCCC(N3CCN(c4ccc(F)cc4)CC3)C2)CC1 (configuration not stated)	-1	0	1	13*	-6	-7
CCOC(=O)C1CCCN(C(=O)c2ccc(S(=O)(=O)Nc3ccccc3OC)cc2)C1 (configuration not stated)	-2	0	5	21*	1	-11
COc1ccc(OCCN2CCC(C(=O)NC(c3ccc(F)cc3)c3ccc4ccccc4n3)CC2)cc1 (configuration not stated)	·	·	·	24*	·	-16
CC(=O)O[C@@H]1[C@H](OC(=O)CC(C)C)c2c(ccc3ccc(=O)oc23)OC1(C)C	3	1	10	113*	3	-6
CCOc1ccccc1N1CCN(Cc2ccc(Br)s2)CC1	-4	1	1	28*	1	11
Cc1ccc(C(O)c2ncc(-c3cccc(C(F)(F)F)c3)[nH]2)cc1 (configuration not stated)	·	·	·	15*	·	2
O=S(=O)(c1cccs1)N1CN(Cc2ccccc2)c2nc3ccccc3nc21	1	1	4	-8	-1	·
C[C@@H]1CN([C@H](C)CO)C(=O)c2cc(C#CC(C)(C)O)cnc2O[C@@H]1CN(C)C(=O)C1CC1	·	·	·	9	·	·
O=C(Nc1ccc(Cl)cc1)Nc1ccc(N2CCC(C(F)(F)F)CC2)nc1	-3	2	2	47*	0	8
CCCNC(=O)C1(C)CCCN(Cc2cc(-c3ccccc3)nn2C)C1 (configuration not stated)	·	·	·	1	·	·
